Test [1] is described as follows: Cell Viability - BJ (AID 421).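 Note: potency is the fitted concentration of half-maximal effect; cells exposed to compound for 40 hours at 37 °C before readout.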 To be noted: BJ fibroblast viability, qHTS. The method in brief:
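Normal human BJ foreskin fibroblasts, 1500/well in complete medium, treated 40 hr at 37 °C. Cellular ATP by CellTiter-Glo luminescence; normalized to DMSO and 100 uM tamoxifen, AC50 from Hill fit.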
In general terms: qHTS replaces the single test concentration by a dilution series.

Test [2] can be described thus: Cell Viability - Jurkat (AID 426;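 active = dose-dependent loss of cell ATP signal giving a full or clear fitted curve, ranked by lower potency value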; note: potency is the fitted concentration of half-maximal effect). Particulars: qHTS. An outline of the steps: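 Jurkat (Clone E6-1) cells, 5000/well in complete medium, exposed to compounds for 40 hr at 37C; intracellular ATP measured by CellTiter-Glo luminescence after 20 min at room temperature. AC50 from Hill fits.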
Test [3] in a line: Cell Viability - HepG2 (AID 433).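 Note: potency is the fitted concentration of half-maximal effect; potency for ATP loss meaning cytotoxicity.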 To be noted: qHTS. The method in brief:
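Cytotoxicity read as ATP loss (CellTiter-Glo luminescence) after 40 hr compound exposure of HepG2, 1500 cells/well, 37 °C. AC50 by Hill equation; 0% set by DMSO, 100% inhibition by 100 uM tamoxifen.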

A short description of test [4]: Cell Viability - MRC5 (AID 434).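 Note: potency is the fitted concentration of half-maximal effect; potency reflects cytotoxicity seen as loss of intracellular ATP.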 Particulars: MRC5 lung fibroblast viability, qHTS. An outline of the steps:
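MRC5 normal human lung fibroblasts, 1500 cells/well, exposed to compound for 40 hr at 37 C. Cellular ATP was read by CellTiter-Glo luminescence; data normalized to DMSO and 100 uM tamoxifen, with AC50 from Hill fits.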

A short description of test [5]: Cell Viability - SK-N-SH (AID 435). Note: potency is the fitted concentration of half-maximal effect. To be noted: SK-N-SH neuroblastoma cell viability qHTS. An outline of the steps: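 qHTS cytotoxicity: CellTiter-Glo ATP luminescence after 40 h compound exposure of human neuroblastoma SK-N-SH cells at 37 °C. AC50 derived by Hill-equation fitting, with DMSO as basal and 100 uM tamoxifen as full inhibition.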
Test [6] is described as follows: AP1 Signaling Pathway (AID 357; active = well fitted curve in either direction with a large enough effect, not every such curve was filed as active;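 note: ME-180 reporter cells stimulated with EGF at its EC50 level; % is set by controls: 0 for no effect and ±100 for the full control effect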). To be noted: ME-180 AP-1-bla reporter, EGF-induced, beta-lactamase ratio, 5 h; at 17.2 µM (top of the series) unless noted. The method in brief: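 Modulation of EGF-driven AP-1 transcription was assessed with a beta-lactamase reporter in ME-180 cells. Compound and EC50 EGF were co-incubated 5 hours at 37 °C before 2.5-hour CCF4 loading at room temperature and dual-emission reading.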

Test [7] can be described thus: Stat Signaling Pathway (AID 446; active = well fitted curve in either direction with a large enough effect, not every such curve was filed as active;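 note: ME-180 cervical cancer cells given 40 pM IL-6 alongside compound; SIE-controlled beta-lactamase reporter measured as 460/530 nm FRET emission ratio; % is set by controls: 0 for no effect and ±100 for the full control effect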). To be noted: ME-180 SIE beta-lactamase reporter, IL-6 stimulated, 5 h; series mostly up to 17.2 µM. An outline of the steps: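 ME-180 cells carrying a SIE-driven beta-lactamase reporter are stimulated with 40 pM IL-6 for 5 h at 37C in the presence of compound. The 460/530 nm FRET substrate ratio is read after 2.5 h at RT. Data are normalised to 300 pM IL-6 and to 125 nM JAK inhibitor controls.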

Test [8] has as its target Cytochrome P450 1A2 (Homo sapiens) (UniProt P05177). As to the kind of experiment: p450-cyp1a2 (AID 410). Note: potency is the fitted concentration of half-maximal effect. Particulars: recombinant CYP1A2, luciferin-ME demethylation, luminescence; series mostly up to 25.6 µM. An outline of the steps: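 20nM CYP1A2 with 100uM Luciferin-ME (at Km) in 100mM KPO4; compound preincubated 10 min, NADPH regeneration added, 60 min at room temperature. Luciferin quantified by luminescence after detection reagent; normalized to 57 uM furafylline.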

“And” between values parts separate entries of the source, which are not always exact repeats. Identical values can stand only once. Inconclusive results are not listed. Values without a mark were called inactive. The source made the active and inactive calls. Unless noted, calls come from the whole dose curve.

Cytochrome P450 1A2 (Homo sapiens), sequence (P05177 whole entry, looked up): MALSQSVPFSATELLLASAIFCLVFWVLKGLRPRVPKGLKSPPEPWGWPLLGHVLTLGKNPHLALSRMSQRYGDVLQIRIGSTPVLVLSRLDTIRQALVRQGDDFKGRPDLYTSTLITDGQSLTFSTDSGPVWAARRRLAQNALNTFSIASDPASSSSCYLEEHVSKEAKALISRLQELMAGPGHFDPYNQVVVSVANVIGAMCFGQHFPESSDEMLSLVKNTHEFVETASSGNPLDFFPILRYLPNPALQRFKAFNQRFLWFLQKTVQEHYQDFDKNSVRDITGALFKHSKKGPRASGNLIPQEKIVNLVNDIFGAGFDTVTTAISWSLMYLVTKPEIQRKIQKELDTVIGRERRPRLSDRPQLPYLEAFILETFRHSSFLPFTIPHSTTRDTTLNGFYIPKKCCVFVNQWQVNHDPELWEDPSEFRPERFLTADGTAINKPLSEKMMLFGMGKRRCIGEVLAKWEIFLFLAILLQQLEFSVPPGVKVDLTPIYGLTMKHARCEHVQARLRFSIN

Turning to `c1ccc2occc2c1`, the Potency in test [1], in test [2], in test [3], in test [4] and in test [5] was greater than 92 µM throughout.

In the case of `Nc1ccc(O)cc1`, the Potency in test [1] is 62.8 µM (active); in test [2] it was 38.6 µM (active); in test [4], 53.3 µM (active); in test [5], 43 µM (active).

With `COc1cc(C=O)ccc1O`, the Potency in test [1], in test [2], in test [3], in test [4] and in test [5] was greater than 92 µM throughout.

For the compound `O=C(c1ccccc1)c1ccccc1`, the Potency in test [1], in test [2], in test [3], in test [4] and in test [5] was greater than 92 µM throughout.

As for `O=C(NO)c1ccccc1`, the Potency in test [1], in test [3], in test [4] and in test [5] was greater than 92 µM each time.

Turning to `Nc1c2ccccc2nc2ccccc12`, the values for the Potency in test [2], in test [4] and in test [5] were 31.9 µM (active), 38.2 µM (active) and 40.5 µM (active), respectively.

Take `OCCOCCN1CCN(C(c2ccccc2)c2ccc(Cl)cc2)CC1` (centres undefined): the activity change, negative = inhibition in test [6] is 3.37%. In test [7], the compound was classed as inactive.

For the compound `CCCC(=O)c1cc(O)c(O)cc1O`, the Potency in test [1], in test [3] and in test [4] was greater than 92 µM each time.

Consider `CC(C)C(C)(C)C(C)(C)C(C)(C)S`, for which the Potency in test [1], in test [2], in test [3], in test [4] and in test [5] was greater than 92 µM throughout.

As for `C[C@@H](C1=C(CCN(C)C)Cc2ccccc21)c1ccccn1`, the Potency in test [8] is 20 µM (active).

Regarding `Brc1ccccc1-c1ccccc1`, the Potency in test [1], in test [2], in test [3], in test [4] and in test [5] was greater than 92 µM in each case.

Regarding `CCCCCCCCCCCCCCCC[n+]1ccccc1`, the Potency was 55.8 µM (active) in test [1]; 19.2 µM (active) in test [2]; 32.8 µM (active) in test [3]; 29.8 µM (active) in test [4]; 28.7 µM (active) in test [5].

With `CC(C)N(CCC(=O)c1ccc2ccccc2c1)Cc1ccccc1`, the Potency in test [8] was 3.98 µM (active) and 2.51 µM (active).

For the compound `Oc1ccccc1`, the Potency in test [1], in test [2], in test [3], in test [4] and in test [5] was greater than 92 µM throughout.

For `O=C(Oc1ccccc1)c1ccccc1O`, the Potency in test [1], in test [2], in test [3], in test [4] and in test [5] was greater than 92 µM throughout.

As for `CCCCC(CC)COC(=O)c1ccccc1C(=O)O` (centres undefined), the Potency in test [1], in test [2], in test [3], in test [4] and in test [5] was greater than 92 µM throughout.

Turning to `CC(C)(C)c1ccc(O)c(O)c1`, the Potency in test [1] is greater than 92 µM; in test [2], 49.4 µM (active); in test [3], greater than 92 µM; in test [4], greater than 92 µM; in test [5], 54.4 µM (active).

Consider `Cc1cc(C(C)(C)C)c(O)c(C(C)(C)C)c1`, for which the Potency in test [1], in test [2], in test [3], in test [4] and in test [5] was greater than 92 µM throughout.

For `CC(C)(c1ccc(O)cc1)c1ccc(O)cc1`, the Potency in test [1], in test [2], in test [3], in test [4] and in test [5] was greater than 92 µM each time.

On to `Cn1cnc2c(NCc3ccccc3)nc(NCCO)nc21`, for which the Potency in test [8] is 7.94 µM (active) and 5.01 µM (active). Moreover, in test [7], the compound was classed as inactive.

Turning to `Cc1ccc(O)cc1`, the Potency in test [1], in test [2], in test [3], in test [4] and in test [5] was greater than 92 µM in each case.

Regarding `CC(=O)OC/C=C(C)/C=C/C=C(C)/C=C/C1=C(C)CCCC1(C)C`, the Potency is greater than 92 µM in test [1], 63.9 µM (active) in test [2], greater than 92 µM in test [3] and greater than 92 µM in test [4].

As to `C1=CC2C3C=CC(C3)C2C1` (centres undefined), the Potency in test [1], in test [2], in test [3], in test [4] and in test [5] was greater than 92 µM each time.

These data come from PubChem BioAssay (NCATS).
